# Test results taken from PubChem BioAssay (NCATS).
# Several values for one entry are separate records, joined by “and”; a condition that tells them apart may be missing. Identical values can stand only once. Results filed as inconclusive are left out. Entries that show only a call come without a potency. Some structures have more than one record in an assay (separate samples or runs), and their calls can disagree. Activity calls are given as the source filed them. Calls come from the whole dose curve; as a rule, active = well fitted curve in the direction sought with a large enough effect; inconclusive = small, poorly fitted or top-dose-only effect, or another doubt; inactive = no such curve, though single readings can be large; an effect the other way counts as inactive or inconclusive.
# Key:
# [1] = Viability qHTS for spleen associated tyrosine kinase inhibitor (SYKi) naive MV4-11 cells (AID 1963823); note: nearly all actives have a fitted effect of over 40% in size; note: potency is the fitted concentration of half-maximal effect
# Summary of the method: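 In this viability screen, compounds acted on SYK inhibitor naive MV4-11 cells for three days (72 hr, 37 C). Remaining viable cells were measured by CellTiter-Glo luminescence following a 10 min room-temperature development.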
# [2] = Viability qHTS for spleen associated tyrosine kinase inhibitor (SYKi) drug resistant MV4-11 cells (AID 1963824); note: nearly all actives have a fitted effect of over 35% in size; note: potency is the fitted concentration of half-maximal effect
# Summary of the method: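 CellTiter-Glo luminescence, read 10 min after reagent addition, reports viability after a 72 hr compound exposure. Cells are an MV4-11 line made resistant to SYK inhibition, seeded at 500 per well onto compound-containing plates.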
# [3] = Quantitative highthroughput screen to assess conditional lethalithy of NOMO1 cells grown in RPMI1640 with untreated serum (RPMI+s) (AID 1963876); note: nearly all actives have a fitted effect of over 35% in size; note: potency is the fitted concentration of half-maximal effect
# Summary of the method: (§1)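 Each medium arm—HPLM with 10% dialyzed FBS, or RPMI1640 with 5 mM glucose and 10% untreated or dialyzed FBS—was screened against an 11-point, 3-fold compound titration for 48 h at 37 °C, with CellTiter-Glo luminescence as endpoint.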
# [4] = Quantitative highthroughput screen to assess conditional lethalithy of NOMO1 cells grown in Human Plasma-Like Medium with dialyzed fetal bovine serum (HPLM+ds) (AID 1963878); note: nearly all actives have a fitted effect of over 35% in size
# Summary of the method: as §1
# [5] = Quantitative highthroughput screen to assess conditional lethalithy of P12 Ichikawa cells grown in Human Plasma-Like Medium with dialyzed fetal bovine serum (HPLM+ds) (AID 1963879); details: Potency: viability; note: nearly all actives have a fitted effect of over 35% in size; note: potency is the fitted concentration of half-maximal effect; for Viability: series mostly up to about 46 µM
# Summary of the method: as §1
# [6] = Quantitative highthroughput screen to assess conditional lethalithy of P12 Ichikawa cells grown in RPMI1640 with dialyzed fetal bovine serum (RPMI+ds) (AID 1963880); details: Potency: P12-Ichikawa viability; note: nearly all actives have a fitted effect of over 35% in size; note: potency is the fitted concentration of half-maximal effect
# Summary of the method: as §1
# [7] = Quantitative highthroughput screen to assess conditional lethalithy of P12 Ichikawa cells grown in RPMI1640 with untreated serum (RPMI+s) (AID 1963881); details: Potency: viability; note: nearly all actives have a fitted effect of over 35% in size; note: potency is the fitted concentration of half-maximal effect; for Viability: series mostly up to about 46 µM
# Summary of the method: as §1
# [8] = Quantitative highthroughput screen to assess conditional lethalithy of SEM cells grown in Human Plasma-Like Medium with dialyzed fetal bovine serum (HPLM+ds) (AID 1963882); note: nearly all actives have a fitted effect of over 35% in size; note: potency is the fitted concentration of half-maximal effect; for Viability: series mostly up to about 46 µM
# Summary of the method: as §1
# [9] = Quantitative highthroughput screen to assess conditional lethalithy of SEM cells grown in RPMI1640 with unreated serum (RPMI+s) (AID 1963883); note: nearly all actives have a fitted effect of over 35% in size; note: potency is the fitted concentration of half-maximal effect
# Summary of the method: as §1
# [10] = Quantitative highthroughput screen to assess conditional lethalithy of SEM cells grown in RPMI1640 with dialyzed fetal bovine serum (RPMI+ds) (AID 1963884); note: nearly all actives have a fitted effect of over 35% in size; note: potency is the fitted concentration of half-maximal effect; for Viability: series mostly up to about 46 µM
# Summary of the method: as §1
# [11] = Cellular viability qHTS for adrenocortical cancer (ACC) cell line SW-13 (AID 1963989); details: SW-13 ACC cells viability, CellTiter-Glo, 48 h; activity (max response): stronger effect = lower value; note: nearly all actives have a fitted effect of over 65% in size; note: potency is the fitted concentration of half-maximal effect;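 for activity (max response): cells grown in serum-free medium with ITS supplement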
# Summary of the method: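 Luminescent ATP read-out (CellTiter-Glo, 20 min at room temperature) measured metabolically competent SW-13 cells after 48 h compound treatment. Final concentrations spanned up to 46 uM; bortezomib served as positive control.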
# [12] = Cellular viability qHTS for adrenocortical cancer (ACC) cell line NCI-H295R (AID 1963990); note: nearly all actives have a fitted effect of over 60% in size; note: potency is the fitted concentration of half-maximal effect
# Summary of the method: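 IC50 and maximal efficacy derive from four-parameter logistic modelling of titration curves, with reads scaled between DMSO-only wells (0%) and doxorubicin hydrochloride (100% inhibition). Compounds spanned up to 46 uM over 48 h.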
# [13] = Quantitative highthroughput screen to assess conditional lethalithy of NOMO1 cells grown in RPMI1640 with dialyzed fetal bovine serum (RPMI+ds) (AID 1963877); note: nearly all actives have a fitted effect of over 30% in size; note: potency is the fitted concentration of half-maximal effect; for Viability: series mostly up to about 46 µM
# Summary of the method: as §1
SMILES,Potency [1],Potency [2],Potency [3],Potency [4],Potency [5],Potency [6],Potency [7],Potency [8],Potency [9],Potency [10],activity (max response) [11],Potency [12],Potency [13],Potency [11]
COc1ccc(C(=O)CC(=O)c2ccc(C(C)(C)C)cc2)cc1,inactive and 14.8 µM (active),inactive and 16.6 µM (active),inactive,inactive,inactive,inactive,inactive,inactive,inactive,inactive,8.41% (inactive) and -10.7% (inactive),inactive,–,–
CCC(=O)N[C@H]1CC[C@H](C(=O)N(C)c2ccc(-c3nc4ccccc4o3)cc2)C1,14.8 µM (active),14.8 µM (active),inactive,–,inactive,–,–,inactive,–,–,–,inactive,inactive,–
NCC(=O)Nc1ccc(-n2nc(C(F)(F)F)cc2-c2ccc3c(ccc4ccccc43)c2)cc1,5.8 µM (active) and 5.9 µM (active),2.91 µM (active) and 4.68 µM (active),inactive,–,2.96 µM (active),2.96 µM (active),–,inactive,inactive,–,–,–,9.35 µM (active),–
C[C@H](NC(=O)Cc1cc(F)cc(F)c1)C(=O)N[C@H](C(=O)OC(C)(C)C)c1ccccc1,inactive,14.8 µM (active),inactive,–,–,inactive,inactive,inactive,inactive,inactive,–,–,inactive,–
Cn1c(=O)c(-c2c(Cl)cccc2Cl)cc2cnc(Nc3cccc(C(=O)O)c3)nc21,0.662 µM (active),0.259 µM (active),inactive,–,–,–,inactive,–,14.8 µM (active),–,–,inactive,inactive,–
NC1(Cc2ccc(Cl)cc2)CCN(c2ncnc3[nH]ccc23)CC1,3.72 µM (active),5.25 µM (active),10.5 µM (active),–,–,–,–,6.62 µM (active),5.26 µM (active),7.43 µM (active),–,20 µM (active),9.35 µM (active),–
NC(=O)Nc1cc(-c2cccc(F)c2)sc1C(=O)N[C@H]1CCCNC1,inactive,inactive,1.05 µM (active),–,–,1.18 µM (active),1.18 µM (active),–,0.0074 µM (active),–,–,0.794 µM (active),0.59 µM (active),1.78 µM (active)
CC(C)c1cnn2c(NCc3ccccc3)cc(NCCCCCCN)nc12,16.6 µM (active),14.8 µM (active),inactive,–,–,inactive,inactive,inactive,inactive,inactive,–,25.1 µM (active),inactive,–
CCOC(=O)C1=C(O)C(=O)N(Cc2ccccc2)C1,inactive,inactive,inactive,inactive,inactive,inactive,inactive,inactive,inactive,inactive,4.18% (inactive),inactive,–,–
COc1cc(C(C)C)c2c(c1)S(=O)(=O)N(COc1cc(=O)n3cccc(OCCN4CCCCC4)c3n1)C2=O,20.9 µM (active),11.8 µM (active),inactive,–,inactive,–,inactive,inactive,–,inactive,–,17.8 µM (active),inactive,–
Cc1c(-c2ccnn2C)cc(C(=O)NCc2ccc(S(C)(=O)=O)cn2)c(=O)n1-c1cccc(C(F)(F)F)c1,inactive,inactive,inactive,inactive,inactive,inactive,inactive,inactive,inactive,inactive,5.26% (inactive),inactive,–,–
CCOC(=O)c1ccc(OC(=O)CCCCCN=C(N)N)cc1,inactive,inactive,3.32 µM (active),–,1.87 µM (active),–,7.43 µM (active),–,–,–,3.73% (inactive),inactive,3.32 µM (active),–
COc1ccc2c(c1)c(CC(=O)OCC(=O)O)c(C)n2C(=O)c1ccc(Cl)cc1,inactive,inactive,inactive,–,inactive,inactive,–,inactive,inactive,inactive,-2.34% (inactive),inactive,inactive,–
N#Cc1c(C2CCNCC2)cc(-c2c(O)cccc2OCC2CC2)nc1N,5.9 µM (active),6.61 µM (active),inactive,–,inactive,inactive,inactive,–,–,–,–,11.2 µM (active),inactive,28.2 µM (active)
CC(c1cc2ccccc2s1)N(O)C(N)=O (configuration not stated),inactive,inactive,inactive,–,inactive,inactive,–,–,–,inactive,-61.3% (inactive),inactive,inactive,–
CNNCc1ccc(C(=O)NC(C)C)cc1,inactive,inactive,inactive,–,inactive,–,–,–,–,–,0.571% (inactive) and -4.58% (inactive),inactive,inactive,–
